The whole screen tested about 640,000 compounds, of which about 9,300 (1.5%) were called active. The list comes from a sample in which actives are over-represented; it also holds similar structures and randomly drawn compounds. A number with no mark means an inactive call. No stated cut-off is given here; in the data, active means inhibition above about 32%; inactive means the rest.

The assay can be described thus: TEAD-YAP interaction inhibition, primary screen, TEAD-YAP interaction inhibitor project, luminescence, HEK-TIYL cells (AID 1259422).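 Further: 0% = median of test compound wells and 100% = reference inhibitor wells.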 Conditions: TEAD-Gal4/YAP UAS-luciferase luminescence, at 9.12 µM, stronger effect = higher value.
With `COc1cc(/C=N/NC(=O)c2cccs2)cc(OC)c1OC`, the inhibition was -55.4%. `CSc1ncc(Cl)c(C(=O)N2CCN(c3cccc(Cl)c3)CC2)n1`: the inhibition was 39% (active).

Take `Cc1ccc2nc(NCCOCCO)c(/C=C3\SC(=S)N(C(C)C)C3=O)c(=O)n2c1`: the inhibition is -4.15%. With `CCOC(=O)c1c(NC(=O)c2cc([N+](=O)[O-])ccc2Cl)sc(-c2ccccc2)c1C`, the inhibition was 8.37%.

As for `O=C(O)C1CN(C(c2ccccc2)c2ccccc2)C1`, the inhibition is 3.68%.

On to `Cc1ccccc1CN1CCN2C(=O)[C@H](Cc3ccc(O)cc3)NC(=O)[C@H]2C1`, for which the inhibition was 0.18%. Regarding `Brc1ccc2ncnc(NCc3cccnc3)c2c1`, the inhibition was 34.6% (active). Take `CCOC(=O)C1=CN(Cc2ccc(F)cc2)C=C(C(=O)OCC)C1c1ccc(Cl)cc1`: the inhibition was 1.74%. Take `COc1cccc2cc(C(=O)Nc3cccc4ccccc34)c(=N)oc12`: the inhibition was -5.43%. With `CCOC(=O)c1c(NC(=O)CSc2nnc(CNC(=O)c3cccs3)n2-c2ccccc2OC)sc2c1CCCCC2`, the inhibition was 11.5%. As to `CCC(OC(=O)C(CCSC)NC(=O)c1ccccc1)C(=O)Nc1ccc(S(N)(=O)=O)cc1` (centres undefined), the inhibition is -0.22%. Next, `Cc1[nH]ncc1-c1ccc2nc(NC(=O)C3COc4ccccc4C3)sc2c1` (centres undefined): 60.2% (active). For `CC(=O)Nc1nc2cc([N+](=O)[O-])c(C)cc2s1`, the inhibition is -21.7%. As for `Cc1cc(C)cc(NC(=O)CCCn2c(=S)[nH]c3ccccc3c2=O)c1`, the inhibition was 34.5% (active). `O=C(Nc1nc(-c2ccc(F)cc2)cs1)c1cc([N+](=O)[O-])ccc1Cl`: the inhibition was 42% (active). For the molecule `CS(=O)(=O)c1ccc2nc(NC(=O)CSc3ccccc3)sc2c1`, the inhibition was 7.95%. For `N#Cc1c(NC(=O)c2cc([N+](=O)[O-])nn2Cc2ccccc2)sc2c1CCC2` the value was 2.14%; for `CCc1ccccc1NC(=O)Cc1ccc([N+](=O)[O-])cc1`, 2.99%; for `Cc1ccc2oc(=O)c3cnn(CC(=O)N4CCN(c5cccc(Cl)c5)CC4)c3c2c1`, 0.74%. Next, `CCN(CC)C(=O)C1CCCN(c2ncnc3c2c(-c2ccccc2)cn3-c2cccc(Cl)c2)C1` (centres undefined): -12.8%; `COc1ccc(C(=O)Nc2nc(C)c(C)s2)c(OC)c1`: 94.8% (active); `Cc1ccc(NC(=O)CSC2=C(C#N)C(c3ccc(F)cc3)CC(=O)N2)cc1` (centres undefined): 11.8%. With `CCOc1cc(/C=C(\C#N)c2nc3ncc(Br)cc3[nH]2)ccc1O`, the inhibition is -0.3%.

As for `O=C(Nc1ccc2oc(-c3ccc(F)cc3)nc2c1)c1ccc([N+](=O)[O-])cc1`, the inhibition is 11.2%. Consider `CCOC(=O)c1cc([N+](=O)[O-])sc1NC(=O)c1cc(Cl)sc1Cl`, for which the inhibition is 1.62%. Turning to `Oc1c(CN2CCN(c3cccc(Cl)c3)CC2)cc(Br)c2cccnc12`, the inhibition was 5.69%. Consider `COc1ccc2[nH]cc(CCNC(=O)C3CCN(c4nc5ccccc5n4C)CC3)c2c1`, for which the inhibition is 34.1% (active).

Turning to `COc1cc(C(=O)N/N=C/c2cccs2)ccc1O`, the inhibition was 2.59%. For `COc1ccc(CCn2c(SCC(=O)N3CCN(c4ccccc4OC)CC3)nc3ccccc3c2=O)cc1OC` the value was 36.9% (active). As to `Cc1cccc(C(=O)Nc2ncc3c(n2)CC(C)(C)CC3=O)c1`, the inhibition was -0.47%. In the case of `O=C(CSc1nc2ccc(Br)cc2c2nc3ccccc3n12)NCc1ccccc1`, the inhibition is 0.74%. Turning to `CCC(=O)N1c2ccccc2C2=C(SC(C(=O)OC)=C(C(=O)OC)C23SC(C(=O)OC)=C(C(=O)OC)S3)C1(C)C`, the inhibition was 3.65%. Regarding `c1ccc(Cn2nnc3c(N4CCCCC4)ncnc32)cc1`, the inhibition is -2.04%. For `N#CC1=C(SCC(=O)OCc2ccccc2)NC(=O)CC1c1ccc(F)cc1` (centres undefined) the value was 6.22%; for `CCc1ccc2oc(-c3ccc(N)cc3)nc2c1`, 79.6% (active); for `Cc1nc2c3ccccc3n3c(CCCC(=O)NCc4cccnc4)nnc3n2n1`, -0.28%.

`COc1cccc2cc(-c3nc(-c4ccc(C)cc4C)cs3)c(=O)oc12`: the inhibition is 1.78%.

Consider `Cc1cc(C)n(CCc2nc3c4ccccc4n(CC(N)=O)c(=O)n3n2)n1`, for which the inhibition is 4.04%. Take `Cc1ccc(C2=Nc3ccccc3N=C(c3ccc(C(C)(C)C)cc3)C2)c(O)c1`: the inhibition was 38.6% (active).

As for `Oc1ccc2ccccc2c1/C=N/Nc1nccnc1Cl`, the inhibition was -25.8%. Next, `O=C(NCCc1ccsc1)Nc1ccccc1F`: -29.3%; `COc1ccc(-c2nc(CSCC(=O)NC3CCCCCC3)c(C)o2)cc1OC`: 2.93%.

As for `COc1cccc(/C=C2\SC(=S)N(c3ccc(C(=O)O)c(O)c3)C2=O)c1OC`, the inhibition is 47.1% (active). Next, `CCCC1(C2CCN(C(=O)c3ccc(F)c(F)c3)CC2)NC(=O)N(CC2CCCO2)C1=O` (centres undefined): -9.71%; `CCc1nc2sc3c(N4CCCC4)ncnc3c2c2c1COC(C)(C)C2`: -9.9%; `CCC(C)NC(=O)C(C(F)(F)F)(C(F)(F)F)C(F)(F)F` (centres undefined): 4.25%. Next, `Cc1csc(NC(=O)CSc2nnc(-c3cccnc3)o2)n1`: -34.8%; `N#Cc1ccccc1S(=O)(=O)Nc1ccc(Cl)cc1`: 7.64%.

As to `O=C(CSc1cccc2cccnc12)N/N=C/c1cccnc1`, the inhibition is 46.5% (active).

For `CCOc1ccc(-c2c(C#N)c(N)nc(OC)c2C#N)cc1`, the inhibition was -17.1%. Take `CN(C)c1cc(C(=O)N2CCN(C(=O)C(C)(C)C)CC2)nc(N(C)C)n1`: the inhibition is 0.22%. Consider `CCn1cc(C(=O)N2CCc3c(nc(N4CCC(C)CC4)[nH]c3=O)C2)cn1`, for which the inhibition was -0.66%. As to `O=c1c(-c2ccccc2)[n+]([O-])c2ccccc2n1OCc1ccccc1Cl`, the inhibition is -9.42%. Consider `Oc1c(C(c2ccc(F)cc2)N2CCOCC2)sc2ncnn12` (centres undefined), for which the inhibition is -3.52%. `CCN1C(=O)/C(=C\c2ccc(OC)cc2)SC1=S`: the inhibition is 6.61%. Next, `O=C(Nc1ccc(Cl)c(Cl)c1)c1ccc(C(=O)Nc2ccc(Cl)c(Cl)c2)cc1`: -3.3%; `CC(=O)N(Cc1cccnc1)Cc1cc2cc(C)c(C)cc2nc1Cl`: 6.62%.

For `CN(C)c1cccc(C(=O)N2CCN(c3cccc(Cl)c3)CC2)c1`, the inhibition is 32.4% (active).

For the molecule `O=C(O)c1cccc(OCC(O)Cn2cnc3ccccc32)c1` (centres undefined), the inhibition was 10%. Take `CC(=O)O[C@@H]1C[C@H](c2ccc(F)cc2)N(C)C1=O`: the inhibition is 3.54%. Take `Cn1nnnc1-c1ccc(Nc2nccc(-c3ccc(N4CCC(O)CC4)c(C#N)c3)n2)cc1`: the inhibition was 37.5% (active). For `COc1ccc(-n2nnnc2SCc2nc(N)nc(N3CCOCC3)n2)cc1` the value was -11.4%; for `CC(C)n1c(Nc2cnccn2)nc2c(NCCc3ccc(O)cc3)ncnc21`, 14.1%. In the case of `CCOc1ccc(-c2cn(-c3ccc(OC)cc3)c(SCC(=O)Nc3ccccc3C)n2)cc1`, the inhibition is -24.2%. Take `O=C(O)c1nnn(-c2ccccc2)c1C(=O)O`: the inhibition is 5.21%. As for `COc1ccc(-c2nc3ncnc(Nc4ccccc4)c3[nH]2)cc1`, the inhibition is 0.52%.

Take `Cc1cc(N2CCCC2)nc(Nc2ccc(NC(=O)c3c(F)cccc3Cl)cc2)n1`: the inhibition is 42% (active).

Regarding `C/C(CC(C)C)=N\NC(=O)c1nnn(-c2nonc2N)c1-c1ccccc1`, the inhibition was -8.99%. For `CCOC(=O)C1CCN(c2nc(-c3cccnc3)nc3c2CN(S(C)(=O)=O)CC3)CC1` the value was 9.38%. With `O=C(NNS(=O)(=O)c1cccc(Cl)c1Cl)C12CC3CC(CC(C3)C1)C2`, the inhibition was -2.41%. Next, `Cc1nc(-c2ccc(NC(=O)c3cccc(Br)c3)cc2)cs1`: -71.4%; `CC(C)CCNC(=O)C1CC(=O)N(C2CCCCC2)C1` (centres undefined): 1.78%.

Regarding `O=C(c1cn2c(n1)sc1ccccc12)N1CCCC1`, the inhibition was 37.1% (active). Next, `FC(F)(F)c1cccc(N2N=C(/C=C/c3ccccc3)CC2c2ccccc2)c1` (centres undefined): -3.08%; `COCCCNc1ncnc2ccc(I)cc12`: 29.9%; `O=C(Nc1cccc(O)c1)c1cccnc1`: 24.2%. For `O=C(CN(c1cc(C(F)(F)F)ccc1Cl)S(=O)(=O)c1ccccc1)NCc1ccncc1`, the inhibition is 3.78%.

For `CCOC(=O)c1ccc(S(=O)(=O)NNC(=O)CCN2C(C)CCCC2C)cc1` (centres undefined), the inhibition was 4.62%.

On to `O=C(N/N=C\c1cccc([N+](=O)[O-])c1)c1ccccc1I`, for which the inhibition was -11.5%. `CCOC(=O)Nc1c(C(=O)OC)[nH]c2ccc(C)cc12`: the inhibition is -2.73%.

As to `CC(=O)c1c(C)[nH]c(C(=O)N2CCN(c3ccc(Cl)cc3)CC2)c1C`, the inhibition is 12.3%. As for `CC1CN(C(=S)c2ccc(Br)cc2)CC(C)O1` (centres undefined), the inhibition is 6.13%. As to `Cc1ccc(C(=O)N/N=C\c2ccc(-c3cccc(C(=O)O)c3)o2)cn1`, the inhibition is -9%. Take `O=C(NCc1ccncc1)C(=O)NCC1OCCCN1S(=O)(=O)c1cccs1` (centres undefined): the inhibition is 0.25%. Next, `CC(=O)c1cccc(NC(=O)c2nn3c(C(F)(F)F)cc(-c4ccc(Br)cc4)nc3c2Cl)c1`: 2.9%; `COc1cccc(-c2nn3c(=O)c4ccccc4nc3n2N)c1`: 34.2% (active).

As for `COc1ccc(-c2cn3ccc(C)cc3n2)cc1`, the inhibition is 90.6% (active).

Take `CCOC(=O)N/N=C/c1ccc(OS(=O)(=O)c2ccc(C)cc2)c(OC)c1`: the inhibition was 3.61%. In the case of `Cn1ncc(Cl)c1-c1nc2ccccc2[nH]1`, the inhibition is -8.92%.

The values above are taken from PubChem BioAssay AID1259422 (The Scripps Research Institute Molecular Screening Center, 2018).
